Where a name gives a salt, the structure may show the parent alone.
How the values were obtained:
Conditions in all cases: 20 µM; incubation time: 27 h, anaerobic, 37 °C;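 for the amine columns active = adjusted P below 0.05 in both replicates with a change the same way and a mean fold change under 0.8 or over 1.25; inactive = the rest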
[1] = tested on: Clostridium sporogenes DSM 1664; assay: growth (OD595) fold change vs plate DMSO controls (fold change (ratio)); higher = more growth
How it was run: (§1)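 After 27 h at 37 °C under anaerobic conditions, 96-well cultures in mGAM were shaken and read at 595 nm. The readings were blank-subtracted, corrected for compound background using 20 µM compound solutions in water, and converted to OD with a calibration factor of 5. Growth is defined as the fold change over the median of DMSO controls on each plate. Fold changes above 1.5 were set to NA, and each value is the mean of 2 biological replicates.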

[2] = tested on: Escherichia coli IAI1; assay: as above
How it was run: as §1

[3] = tested on: Klebsiella aerogenes DSM 30053; assay: as above
How it was run: as §1

[4] = tested on: Ruminococcus gnavus DSM 108212; assay: as above
How it was run: as §1

[5] = tested on: Klebsiella aerogenes DSM 30053; assay: fold change of Histamine concentration vs plate DMSO controls (fold change (ratio)); higher = more amine produced, active = hit call of the paper (significant change in both replicates, either direction)
How it was run: (§2)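 Amine values are fold changes relative to DMSO-only wells on the same plate. They derive from 27 h, 37 °C anaerobic mGAM cultures of four gut bacterial strains in 80 µL wells, dosed at 20 µM final, or 50 µM final for sweeteners. Extraction of the whole culture, LC–triple-quadrupole MS in dynamic MRM mode, external calibration curves and within-batch drift correction were used, with 2 biological replicates averaged.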

[6] = tested on: Clostridium sporogenes DSM 1664; assay: fold change of Tryptamine concentration vs plate DMSO controls (fold change (ratio)); higher = more amine produced, active = hit call of the paper (significant change in both replicates, either direction)
How it was run: as §2

[7] = tested on: Ruminococcus gnavus DSM 108212; assay: as above
How it was run: as §2

[8] = tested on: Escherichia coli IAI1; assay: fold change of Putrescine concentration vs plate DMSO controls (fold change (ratio)); higher = more amine produced, active = hit call of the paper (significant change in both replicates, either direction)
How it was run: as §2

[9] = tested on: Klebsiella aerogenes DSM 30053; assay: as above
How it was run: as §2

[10] = tested on: Escherichia coli IAI1; assay: fold change of Cadaverine concentration vs plate DMSO controls (fold change (ratio)); higher = more amine produced, active = hit call of the paper (significant change in both replicates, either direction)
How it was run: as §2

[11] = tested on: Klebsiella aerogenes DSM 30053; assay: as above
How it was run: as §2

[12] = tested on: Ruminococcus gnavus DSM 108212; assay: fold change of 2-Phenylethylamine concentration vs plate DMSO controls (fold change (ratio)); higher = more amine produced, active = hit call of the paper (significant change in both replicates, either direction)
How it was run: as §2

SMILES | growth [1] | growth [2] | growth [3] | growth [4] | fold change of Histamine concentration [5] | fold change of Tryptamine concentration [6] | fold change of Tryptamine concentration [7] | fold change of Putrescine concentration [8] | fold change of Putrescine concentration [9] | fold change of Cadaverine concentration [10] | fold change of Cadaverine concentration [11] | fold change of 2-Phenylethylamine concentration [12]
C[C@]12C/C(=C/O)C(=O)C[C@@H]1CC[C@@H]1[C@@H]2CC[C@@]2(C)[C@H]1CC[C@]2(C)O [Oxymetholone] | 1.21 | 1.01 | 1 | 1.16 | 0.984 (inactive) | 0.861 (inactive) | 0.223 (active) | 1.02 (inactive) | 1.02 (inactive) | 1 (inactive) | 1.01 (inactive) | 0.271 (active)
Cc1cc(C)nc(Nc2ccccc2)n1 | 0.995 | 1.06 | 0.999 | 1.01 | 0.986 (inactive) | 1 (inactive) | 1 (inactive) | 1.05 (inactive) | 1.02 (inactive) | 1.05 (inactive) | 1.02 (inactive) | 1.04 (inactive)
CCOC(=O)CC(SP(=S)(OC)OC)C(=O)OCC (configuration not stated) | 0.873 | 1.03 | 1.01 | 0.941 | 0.998 (inactive) | 1.06 (inactive) | 1.02 (inactive) | 1.01 (inactive) | 0.994 (inactive) | 0.997 (inactive) | 0.993 (inactive) | 1 (inactive)
CNC(=O)c1cc(C#N)cc(C)c1NC(=O)c1cc(Br)nn1-c1ncccc1Cl | 1.13 | 0.996 | 0.981 | 1.06 | 1 (inactive) | 1.2 (inactive) | 1.06 (inactive) | 0.935 (inactive) | 0.938 (inactive) | 0.886 (inactive) | 1.02 (inactive) | 1.08 (inactive)
C#CCN(C)[C@H](C)Cc1ccccc1 [Selegiline hydrochloride] | 0.986 | 1.05 | 1.02 | 0.963 | 0.982 (inactive) | 1.11 (inactive) | 1.05 (inactive) | 1.07 (inactive) | 0.975 (inactive) | 1.03 (inactive) | 1.01 (inactive) | 1.06 (inactive)
C#C[C@]1(O)CC[C@H]2[C@@H]3CCC4=CC(=O)CCC4=C3C=C[C@@]21CC [Gestrinone] | 1.02 | 0.985 | 0.996 | 1.04 | 0.947 (inactive) | 1.03 (inactive) | 1.16 (inactive) | 0.88 (inactive) | 0.96 (inactive) | 0.913 (inactive) | 1.03 (inactive) | 1.18 (inactive)
NCCCNCCSP(=O)(O)O [Amifostine] | 0.94 | 1 | 1.12 | 1.38 | 0.978 (inactive) | 1.01 (inactive) | 1.03 (inactive) | 1 (inactive) | 0.999 (inactive) | 1.01 (inactive) | 0.999 (inactive) | 1.01 (inactive)
CC(C)OC(=O)Nc1cccc(Cl)c1 | 1.05 | 1.04 | 1.05 | 0.957 | 0.972 (inactive) | 0.989 (inactive) | 1.02 (inactive) | 0.987 (inactive) | 0.984 (inactive) | 0.927 (inactive) | 1.01 (inactive) | 1.06 (inactive)
O=C(NC(=O)c1c(F)cccc1F)Nc1ccc(Cl)cc1 | 1.04 | 0.979 | 1.02 | 0.975 | 1.01 (inactive) | 0.919 (inactive) | 0.999 (inactive) | 0.982 (inactive) | 1.05 (inactive) | 1.01 (inactive) | 1.03 (inactive) | 0.98 (inactive)
O=C(O)C(F)(F)C(F)(F)C(F)(F)C(F)(F)C(F)(F)C(F)(F)C(F)(F)F [PFOA (Perfluorooctanoic acid)] | 0.946 | 1.02 | 0.999 | 0.985 | 1.02 (inactive) | 0.979 (inactive) | 0.94 (inactive) | 1.03 (inactive) | 1 (inactive) | 1.02 (inactive) | 0.992 (inactive) | 0.878 (inactive)
Cc1cccc(C)c1NC1=NCCCS1 [Xylazine] | 1.16 | 0.985 | 0.959 | 0.87 | 1.09 (inactive) | 1.01 (inactive) | 1 (inactive) | 1.03 (inactive) | 1.02 (inactive) | 0.991 (inactive) | 0.993 (inactive) | 1 (inactive)
CN1C[C@H](C(=O)N[C@]2(C)O[C@@]3(O)[C@@H]4CCCN4C(=O)[C@H](Cc4ccccc4)N3C2=O)C[C@@H]2c3cccc4[nH]cc(c34)C[C@H]21 [Dihydroergotamine tartrate] | 1.2 | 1.13 | 1.1 | 0.827 | 0.89 (inactive) | 0.928 (inactive) | 0.982 (inactive) | 1.06 (inactive) | 0.984 (inactive) | 0.966 (inactive) | 1.01 (inactive) | 0.921 (inactive)
CO/C=C(/C(=O)OC)c1ccccc1Oc1cc(Oc2ccccc2C#N)ncn1 | 0.938 | 0.996 | 1.01 | 0.966 | 0.996 (inactive) | 1.02 (inactive) | 1.01 (inactive) | 1.04 (inactive) | 0.994 (inactive) | 0.962 (inactive) | 0.992 (inactive) | 1.01 (inactive)
OCC(O)CCl (racemic) | 0.938 | 1.02 | 0.97 | 0.97 | 1.01 (inactive) | 1.11 (inactive) | 1.08 (inactive) | 0.975 (inactive) | 0.959 (inactive) | 0.891 (inactive) | 1 (inactive) | 1.18 (inactive)
C=CCC1(CC(C)C)C(=O)NC(=O)NC1=O [Butalbital] | 1.07 | 1.04 | 0.966 | 0.589 | 1.01 (inactive) | 1 (inactive) | 1 (inactive) | 0.995 (inactive) | 1.01 (inactive) | 1.02 (inactive) | 0.997 (inactive) | 1 (inactive)
Cc1nnc(-c2ccccc2)c(=O)n1N | 0.969 | 1.05 | 0.993 | 1.01 | 1.04 (inactive) | 0.988 (inactive) | 1.04 (inactive) | 0.965 (inactive) | 1 (inactive) | 1.03 (inactive) | 0.972 (inactive) | 1.13 (inactive)
CC(C)N1C(=O)c2ccccc2NS1(=O)=O | 1.02 | 1.03 | 0.992 | 1.17 | 0.978 (inactive) | 0.976 (inactive) | 0.99 (inactive) | 0.969 (inactive) | 0.979 (inactive) | 0.979 (inactive) | 0.987 (inactive) | 1.03 (inactive)
C[C@@H]1CC[C@H]2[C@@H](C)C(=O)O[C@@H]3O[C@@]4(C)CC[C@@H]1[C@]32OO4 [Artemisinin] | 0.953 | 0.972 | 1.02 | 1.13 | 1.01 (inactive) | 1.02 (inactive) | 1.03 (inactive) | 1.01 (inactive) | 1.01 (inactive) | 0.966 (inactive) | 1.01 (inactive) | 1.03 (inactive)
CNC(=O)Oc1cccc(/N=C/N(C)C)c1 | 0.913 | 0.992 | 0.988 | 1.04 | 1.02 (inactive) | 1.04 (inactive) | 0.993 (inactive) | 0.96 (inactive) | 1 (inactive) | 1.02 (inactive) | 1 (inactive) | 0.934 (inactive)
NC(=O)CN1CC(O)CC1=O (configuration not stated) [Oxiracetam] | 0.902 | 0.994 | 0.98 | 0.915 | 1 (inactive) | 1.14 (inactive) | 1.1 (inactive) | 0.941 (inactive) | 0.865 (inactive) | 0.876 (inactive) | 1.07 (inactive) | 1.14 (inactive)
CCOP(=S)(OCC)Oc1cc(C)nc(C(C)C)n1 | 0.996 | 1.01 | 0.998 | 1.15 | 1.04 (inactive) | 1.03 (inactive) | 0.997 (inactive) | 1 (inactive) | 1 (inactive) | 1.01 (inactive) | 1 (inactive) | 1 (inactive)
CCCN(CCOc1c(Cl)cc(Cl)cc1Cl)C(=O)n1ccnc1 | 1.07 | 0.976 | 1.01 | 0.951 | 1.02 (inactive) | 1.05 (inactive) | 1.02 (inactive) | 1 (inactive) | 1.01 (inactive) | 1.02 (inactive) | 0.998 (inactive) | 1.04 (inactive)
C[N+](C)(C)CCCl | 1.05 | 0.994 | 0.986 | 0.97 | 1.01 (inactive) | 1.03 (inactive) | 1.06 (inactive) | 0.949 (inactive) | 0.82 (inactive) | 0.863 (inactive) | 1.08 (inactive) | 1.06 (inactive)
CCc1cccc(C)c1N(C(=O)CCl)[C@@H](C)COC | 1.01 | 1.01 | 0.995 | 0.912 | 1.01 (inactive) | 1.07 (inactive) | 1.01 (inactive) | 1.02 (inactive) | 0.999 (inactive) | 0.998 (inactive) | 0.997 (inactive) | 1.04 (inactive)
N#Cc1c(Cl)c(Cl)c(Cl)c(C#N)c1Cl | 0.937 | 1.02 | 0.925 | 0.962 | 1.03 (inactive) | 0.995 (inactive) | 0.853 (inactive) | 1 (inactive) | 0.995 (inactive) | 1.08 (inactive) | 0.991 (inactive) | 0.804 (inactive)
CC(=O)[C@H]1CC[C@H]2[C@@H]3CC[C@H]4C[C@H](O)CC[C@]4(C)[C@H]3C(=O)C[C@]12C [Alfaxalone] | 1.12 | 1.03 | 1.02 | 1.13 | 1.06 (inactive) | 0.957 (inactive) | 0.959 (inactive) | 0.994 (inactive) | 1.06 (inactive) | 1 (inactive) | 1.02 (inactive) | 0.913 (inactive)

Reference: the supplement of paper PMC12494721
